Assay outcomes deposited in PubChem BioAssay by National Center for Advancing Translational Sciences (NCATS).
POLK inh – qHTS for Inhibitors of Polymerase Kappa | purified Pol kappa, fluorescent DNA synthesis assay, 10 min | Potency, µM (highest dose often 107 µM), usual class: inhibitors | AID 588579, 2011 | actives 0.53% (n = 400,000) | DNA polymerase kappa (Homo sapiens), Q9UBT6
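Enzyme at 10 nM met test compounds for 15 min at room temperature. Substrate addition (50 nM final) began the reaction, which was monitored by fluorescence at 0 and 10 min.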
POLH inh – qHTS for Inhibitors of Polymerase Eta; DNA polymerase eta (Homo sapiens), Q9Y253; recombinant Pol eta, fluorescent DNA replication assay; Potency, µM (top dose mostly 114 µM), hits mostly inhibitors; actives 1.2% (n = 390,000); AID 588591, 2011
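Pol eta at 10 nM preincubated with compounds 15 min at room temperature; reaction started with fluorescent substrate (50 nM final) and read kinetically at 0 and 10 min.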
POLI inh – qHTS for Inhibitors of Polymerase Iota | DNA polymerase iota (Homo sapiens), Q9UNA4 | Pol iota fluorescent replication assay, 10 min | Potency, µM (top dose mostly 115 µM), usual class: inhibitors | actives 1% (n = 390,000) | AID 588590, 2011
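Fluorescent replication assay read twice, at 0 min and 10 min after adding 50 nM (final) substrate. Enzyme (10 nM) and compounds were first incubated 15 min at room temperature; enzyme-free buffer wells were negative controls.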
FEN1 inh-1 – qHTS Assay for the Inhibitors of Human Flap endonuclease 1 (FEN1); P39748; Recombinant FEN1 flap cleavage, fluorescence, 15 min; Potency, µM (top dose mostly 114 µM), hits mostly inhibitors; actives 0.35% (n = 390,000); further: nearly all actives have a fitted effect of over 65% in size
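Potency values derive from four-parameter Hill fits of normalized qHTS data. The reaction used 10 nM FEN1 preincubated 15 min at room temperature with compound, then 50 nM DNA substrate, read at 0 and 15 min.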
WRN helicase inh – qHTS for Inhibitors of WRN Helicase; Bifunctional 3'-5' exonuclease/ATP-dependent helicase WRN (Homo sapiens), Q14191; WRN helicase unwinding, fluorescent forked duplex, kinetic; Potency, µM (titrated, usually from 114 µM), actives largely listed as inhibitors; actives 0.46% (n = 360,000); AID 651768, 2012; further: nearly all actives have a fitted effect of over 55% in size
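WRN at 20 nM final preincubated with compound 15 min at room temperature; reaction started with 100 nM fluorophore/quencher forked duplex oligonucleotide and 2 mM ATP final. Unwinding followed kinetically by red fluorescence (ex 525, em 598 nm).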
POLB inh – qHTS Assay for Inhibitors of DNA Polymerase Beta; Pol beta primer extension/strand displacement, fluorescence kinetic; P06746; AID 485314, 2010; Potency, µM (highest dose often 114 µM), hits mostly inhibitors; actives 1.3% (n = 340,000)
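10 nM enzyme + cpd, 15 min RT; start with substrate 50 nM final; read 0 min and after 10 min RT. Corrected, normalized data; 4-parameter Hill curve fit.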
FEN1 inh-2 – qHTS Assay for the Inhibitors of FEN1: Confirmatory Assay for Cherry-picked Compounds | FEN1 flap cleavage, TAMRA/BHQ2 fluorogenic DNA substrate | shares compounds with FEN1 inh-1 | actives 79% (n = 880) | Potency, µM, usual class: inhibitors; further: nearly all actives have a fitted effect of over 60% in size
A number is an active result; [ ] = remark or other dose. Sampled rows, rich in hits. Any-hit rate of the full collection: about 2.4%. The call rests on the fitted dose curve; in most records, active means well fitted curve in the direction sought with a large enough effect; inconclusive means small, poorly fitted or top-dose-only effect, or another doubt; inactive means no such curve, though single readings can be large; an effect the other way counts as inactive or inconclusive.

`Cc1cc(C)cc(N2C(=O)C3CC=CCC3C2=O)c1` (stereo unspecified) gave POLK inh inactive, POLH inh inactive, POLI inh inactive, FEN1 inh-1 inactive, WRN helicase inh inactive and POLB inh inactive.
Screening CCN1CCN(c2nc(Nc3ccc(NC(C)=O)cc3)nc(Nc3ccc(NC(C)=O)cc3)n2)CC1 returned POLK inh inconclusive, POLH inh inconclusive, POLI inh inconclusive, FEN1 inh-1 inconclusive, WRN helicase inh 25µM, POLB inh inconclusive and FEN1 inh-2 inconclusive.
Screening CS(=O)(=O)c1ccc2nc(NC(=O)Nc3ccc(Cl)c(Cl)c3)sc2c1 returned POLK inh inactive, POLH inh inactive, POLI inh inactive, FEN1 inh-1 inactive, WRN helicase inh inactive and POLB inh inactive.
`Cc1sc(NC(=O)CSc2nc(O)cc(=O)[nH]2)nc1-c1ccccc1` gave POLK inh inactive, POLH inh inactive, POLI inh inconclusive, FEN1 inh-1 50µM, WRN helicase inh inconclusive, POLB inh inactive and FEN1 inh-2 67.
`Nn1cnnc1N/N=C\c1ccc(-c2ccccc2[N+](=O)[O-])o1` gave POLK inh inactive, POLH inh inactive, POLI inh 2.8µM, FEN1 inh-1 inactive, WRN helicase inh inactive, POLB inh inactive and FEN1 inh-2 inconclusive.
COC(=O)c1cc2c(-c3ccccc3)c(C)c3ccccn3c-2c1C(=O)OC was read as POLK inh inconclusive, POLH inh inconclusive, POLI inh inactive, FEN1 inh-1 inconclusive, WRN helicase inh inconclusive, POLB inh inactive and FEN1 inh-2 85.
For COc1ccc2cc(CNCCOCCOCCNCc3ccc4cc(OC)ccc4c3)ccc2c1 the results were POLK inh inactive, POLH inh inactive, POLI inh inactive, FEN1 inh-1 39.8µM, WRN helicase inh inconclusive and FEN1 inh-2 37.9.
For CC(=O)c1cccc(NC(=O)c2cccc(N3C(=O)c4ccccc4C3=O)c2)c1 the results were POLK inh inactive, POLH inh inconclusive, POLI inh inactive, FEN1 inh-1 inconclusive, WRN helicase inh inconclusive, POLB inh inconclusive and FEN1 inh-2 inconclusive.
Screening O=C(Cc1ccccc1)NN1C(=O)/C(=C/c2ccc(C(=O)O)cc2)SC1=S returned POLK inh inactive, POLH inh inactive, POLI inh inconclusive, FEN1 inh-1 inactive, WRN helicase inh inactive and POLB inh inactive.
Screening COc1ccc2[nH]c3c(=O)n(CCCCC(=O)NCCN4CCCC4)c(=S)[nH]c3c2c1 returned POLK inh inconclusive, POLH inh inactive, POLI inh inconclusive, FEN1 inh-1 inconclusive, WRN helicase inh inconclusive, POLB inh inactive and FEN1 inh-2 inconclusive.
`CCCN(C(=O)c1cccs1)c1c(N)n(Cc2ccccc2)c(=O)[nH]c1=O` gave POLK inh inactive, POLH inh inactive, POLI inh inactive, FEN1 inh-1 inactive and WRN helicase inh inactive.
Screening Cc1ccc(N2C(=O)C3C(C2=O)N2CCCN2C3c2ccccc2)cc1C (stereo unspecified) returned POLK inh inactive, POLH inh inactive, POLI inh inactive, FEN1 inh-1 inactive, WRN helicase inh inactive and POLB inh inactive.
CN1CCN(c2cccc(Nc3nn4c(=O)c5ccccc5nc4s3)c2)CC1 was read as FEN1 inh-2 43.
`COc1ccc(CNc2ncnc3c2[nH]c2cc(OC)c(OC)cc23)cc1` gave POLK inh inactive, POLH inh inconclusive, POLI inh inconclusive, FEN1 inh-1 35µM, WRN helicase inh inactive, POLB inh 6.3µM and FEN1 inh-2 30.
`COC(=O)C1=C(C)N(C)C(=O)NC1c1cc2c(cc1[N+](=O)[O-])OCO2` (stereo unspecified) gave POLK inh inactive, POLH inh inactive, POLI inh inconclusive, FEN1 inh-1 inactive, WRN helicase inh inactive and POLB inh inconclusive.
CC[n+]1ccc(/C=C/c2ccc(N(C)C)cc2)c2ccccc21 was read as POLK inh inconclusive, POLH inh inconclusive, POLI inh inactive, FEN1 inh-1 40µM, WRN helicase inh 45µM, POLB inh 45µM and FEN1 inh-2 48.
